Measured values published in PubChem BioAssay (NCI).
Values joined by “and” are separate entries in the source; they are usually repeats but may differ in a detail not shown here. Equal values may be shown once. About 83,000 compounds went through this panel and 20% of them were active in at least one assay; those are over-represented in the sample as a whole.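 How to read the values: 0–100, growth inhibition (40 = 60% inhibited); 0, no net growth; -100 to 0, cell death (-40 = 40% of starting cells died; -100 = all dead).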 A number with no mark means an inactive call. Active and inactive are the calls of the source. Rule for the calls: active = growth percent below 10; inactive = the rest.

test system: MDA-MB-468 breast; experiment: NCI-60 one-dose screen, 48 h (100 = growth as untreated, 0 = no growth, -100 = all killed); conditions: 10 µM unless noted

SMILES	growth
O=C(Nc1c(Cl)cc(Cl)cc1Cl)ON=C1CCCCC1	96.7%
COc1ccc2c(Cl)cc(NC(=O)Nc3c(C)cccc3C)nc2c1	79.2%
Clc1ccc(-c2nnc(COc3ccccc3Cl)o2)cc1	93.7%
COc1cccc(NC2=CC(=O)C(C)=C(C)C2=O)c1	25.8%
COc1ccc(/C=C2\Oc3cc(OCCCN4CCCCC4)ccc3C2=O)cc1OC	76.4%
CCc1nc(N)nc(N)c1-c1ccc(Cl)cc1	62.5%
O=C(NO)c1ccc(Cn2c(=O)n(-c3ccccc3)c(=O)c3ccccc32)cc1	16.9%
O=C(OCc1ccccc1)c1ccccc1	95% and 74.9%
O=C1c2cccc3cccc(c23)C(=O)N1N1C(=O)c2cccc3c(N4CCNCC4)ccc(c23)C1=O	91%
O=C(N/N=C/c1ccc(Oc2ccccc2)cc1)c1cnn2c1NC(c1ccccc1)C2 (stereo not given)	30.2%
O=C(O)c1ccc(N=CC(=O)c2ccc(-c3ccccc3)cc2)cc1	83.5%
CC1=C(CCC(C)NCc2ccc(OCCCN3CCCCC3)cc2)C(C)(C)CCC1 (stereo not given)	-92.7% (active)
COc1ccc(/C=C/c2c(C(=O)/C=C/c3ccc(C(F)(F)F)cc3)c(C)nc3ccccc23)cc1	-54.5% (active)
CCCCN(CCCC)CCC(=O)c1ccc(OC)c2ccccc12	-18.7% (active)
CCCCC/C(=C\c1ccccc1)C1OC(C)C(C)O1 (stereo not given)	98.8%
CCNC(=O)C1CCCN1C(=O)C(CCCN=C(N)N)NC(=O)C(CC(C)C)NC(=O)C(CC(C)C)NC(=O)C(Cc1ccc(O)cc1)NC(=O)C(CO)NC(=O)C(Cc1c[nH]c2ccccc12)NC(=O)C(Cc1cnc[nH]1)NC(=O)C1CCC(=O)N1 (stereo not given)	87.4%
CCCCCCCCCCCCCCCC[N+]1(CC)CCCC1	-35.7% (active)
COc1ccc([C@H]2c3[nH]c4ccccc4c3C[C@H]3C(=O)N(C4CCN(Cc5c(Cl)cccc5Cl)CC4)CC(=O)N23)c(OC)c1	92.8%
Nc1ccc(NC(=O)c2ccccc2)c2c1C(=O)c1ccccc1C2=O	107%
COc1ccc(S(=O)(=O)NCCCNc2nccc(-n3cnc4ccccc43)n2)cc1	77.2%

SMILES	growth
O=c1ccc2nc(-c3ccccc3)nn(-c3ccccc3)c-2c1	-81.6% (active)
O=C1NC(=O)C(=Cc2cn(Cc3cn(Cc4ccc(Cl)cc4Cl)nn3)c3ccccc23)C(=O)N1	2.08% (active)
COc1cc(/C=C/C(=O)/C=C/c2cc(OC)c3c(c2)OCO3)cc2c1OCO2	76.2%
COc1ccc(-c2nc3sc(C)nn3c2-c2nc3cc(C)c(C)cc3[nH]2)cc1	113%
CCCCCc1ccc(S(=O)(=O)Nc2cccc(-c3csc(NCCN4CCN(C)CC4)n3)c2)cc1	87.3%
COc1cc(OC)cc(-c2ccc(-c3ccc(C(=N)N)cc3)s2)c1	-81.3% (active)
CC(=O)CC(=O)OC/C=C(/C)CCC=C(C)C	97.6%
O=c1c2cc(F)ccc2sc2c(NCCO)nc3ccccc3c12	80.3%
O=C(CCl)Oc1ccc(OC(=O)CCl)cc1	78.4%
CCCC(c1nnnn1C1CCCCC1)N1CCN(C(=O)c2ccco2)CC1 (stereo not given)	15.2%
NC(=O)C12C(=O)NC(=O)C1(C(=O)O)C21CCCC1 (stereo not given)	112%
COc1cc(C(=O)c2cnc(-c3c[nH]c4cccc(C)c34)[nH]2)cc(OC)c1OC	2% (active)
COC(=O)CC[C@@H](C)[C@H]1CC[C@H]2C3CC[C@@H]4C[C@@H]5CC[C@]4(C)[C@@]3(O5)[C@H](Br)[C@@H](Br)[C@]12C (stereo not given in full)	99.5%
Cc1ccc(C2C=C(c3ccc(Cl)cc3)N=C3SC=CN32)c(Br)c1 (stereo not given)	69.7%
COc1cc(N=Nc2cc(Cc3ccc(N(C)C)cc3)c(N)cc2N(C)C)c2ncccc2c1	-54.8% (active)
COc1cc(C(=O)c2cc(C(C)=O)c3c4ccccc4ccn23)cc(OC)c1OC	42.1%
CCCCCCCCCCCCCC1=NC(C)(C)CN1C(C)C	-61.4% (active)
c1ccc(-c2cn3ccnc3c(-c3ccc4ncn(C5CCCCC5)c4c3)n2)cc1	45.6%
O=C(Nc1nc(Cl)nc(Nc2ccc(N3CCOCC3=O)cc2)n1)c1ccc(Cl)s1	68.1%
O=S(=O)(O)CC(O)CN1CCN(CCO)CC1 (stereo not given)	105%
